Data as given in PubChem BioAssay (NCATS).
Several values for one entry are separate records, joined by “and”; a condition that tells them apart may be missing. Equal entries are not always repeated. Results filed as inconclusive are left out. Activity calls are given as the source filed them. Unless noted, no rule for the calls is given here.

How the values were obtained:
[1] = qHTS assay for cell viability of HEK293 cells (AID 743288; active = well fitted cell-killing curve with a large enough effect; also: % is scaled to controls: 0 for no effect and ±100 for the full control effect; nearly all actives have a fitted effect of over 50% in size); details: ATP luminescence (CellTiter-Glo), 18 h, stronger effect = lower value
Summary of the method: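 HEK293, 18 h, 37 C, ATP luminescence. Cells at 2,000/well were allowed at least 5 h to settle before dosing; CellTiter-Glo developed 30 min at RT.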

[2] = qHTS assay for cell viability of the p53RE-bla HCT-116 cell line (AID 743292; active = well fitted cell-killing curve with a large enough effect; also: % is scaled to controls: 0 for no effect and ±100 for the full control effect; nearly all actives have a fitted effect of over 55% in size); details: p53RE-bla HCT-116 viability, ATP luminescence, 16 h; series mostly up to 95 µM
Summary of the method: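 Luminescent ATP quantitation (CellTiter-Glo) served as the viability read-out; reagent was added after 16 h compound exposure at 37 C and read after 30 min at room temperature. Cells: p53RE-bla HCT-116, 4,000 per well.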

[3] = target: Nuclear receptor subfamily 1 group I member 2 (Rattus norvegicus) (UniProt Q9R1A7); test: qHTS assay for small molecule activators of the rat pregnane X receptor (rPXR) signaling pathway (AID 651751); details: rPXR reporter cells, luciferase (One-Glo), 24 h; also: 0% is about no effect
Sequence of Nuclear receptor subfamily 1 group I member 2 (Rattus norvegicus) (Q9R1A7 whole entry, looked up): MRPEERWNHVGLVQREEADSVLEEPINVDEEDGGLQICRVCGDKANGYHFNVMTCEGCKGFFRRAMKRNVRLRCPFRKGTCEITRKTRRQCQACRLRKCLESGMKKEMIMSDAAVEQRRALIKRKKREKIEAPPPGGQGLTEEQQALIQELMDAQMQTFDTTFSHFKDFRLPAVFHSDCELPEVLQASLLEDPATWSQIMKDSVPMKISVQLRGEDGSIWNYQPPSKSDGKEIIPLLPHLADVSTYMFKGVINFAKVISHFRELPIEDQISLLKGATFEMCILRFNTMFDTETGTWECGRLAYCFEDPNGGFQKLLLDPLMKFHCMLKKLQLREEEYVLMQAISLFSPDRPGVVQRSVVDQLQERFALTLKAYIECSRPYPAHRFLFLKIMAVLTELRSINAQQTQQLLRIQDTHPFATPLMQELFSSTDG

[4] = qHTS assay for small molecule activators of the human pregnane X receptor (PXR) signaling pathway (AID 720659); details: DPX-2 HepG2 CYP3A4-luciferase, 24 h; series mostly up to 92.3 µM; also: 0% is about no effect

Cc1cccc(C)c1[N+](=O)[O-]
inactive: max response [1] -0.503% and 0.264% | Potency [2] | max response [3] 1.64% and 13.2% | outcome [4]

Cc1cccc(C(=O)O)c1[N+](=O)[O-]
inactive: max response [1] -1.21% | Potency [2] | max response [3] -0.47% | outcome [4]

CC/C=C1/OC(=O)c2ccccc21
inactive: max response [1] -15.4% | Potency [2] | max response [3] -1.09% | outcome [4]

CCOC(=O)OCC
inactive: max response [1] 1.3% | Potency [2] | max response [3] -3.24% | outcome [4]

c1ccc2n[nH]nc2c1
inactive: max response [1] -14.1% | Potency [2] | max response [3] -4.36% | outcome [4]

CCCC=O
inactive: max response [1] -2.32% | Potency [2] | max response [3] 1.21% | outcome [4]

Nc1cc([N+](=O)[O-])ccc1C(=O)O
inactive: max response [1] -6.72% and -9.32% | Potency [2] | max response [3] -5.92% and 1.25% | outcome [4]

CSc1ccc(C=O)cc1
inactive: max response [1] 8.71% | Potency [2] | max response [3] 9.01% | outcome [4]

ON=C1CCCCC1
inactive: max response [1] 1.04% | Potency [2] | max response [3] 3.07% | outcome [4]

CC(C)(O)C(=O)O
inactive: max response [1] 1.23% | Potency [2] | max response [3] 0.872% | outcome [4]

Cc1cc(C)c(N)cc1C
inactive: max response [1] -5.87% | Potency [2] | max response [3] 3.48% | outcome [4]

CC=C(Cl)Cl
inactive: max response [1] 5.81% | Potency [2] | max response [3] -4.19% | outcome [4]

CCCCC=O
inactive: max response [1] -6.95% | Potency [2] | max response [3] -1.64% | outcome [4]

COc1ccc(N)c(C)c1
inactive: max response [1] -3.7% | Potency [2] | max response [3] 7.59% | outcome [4]

Clc1ccccn1
inactive: max response [1] -2.77% | Potency [2] | max response [3] -2.56% | outcome [4]

Nc1ccc([N+](=O)[O-])c(N)c1
inactive: max response [1] 8.4% | Potency [2] | max response [3] 1.18% | outcome [4]

COC(=O)CCC(=O)OC
inactive: max response [1] 2.75% | Potency [2] | max response [3] 1.71% | outcome [4]

CCc1ccccc1O
inactive: max response [1] -0.782% | Potency [2] | max response [3] -3.4% | outcome [4]

Cc1cc(C(=O)O)ccc1[N+](=O)[O-]
inactive: max response [1] -12% | Potency [2] | max response [3] -5.59% | outcome [4]

O=[N+]([O-])c1cccc(C(F)(F)F)c1
inactive: max response [1] 0.368% | Potency [2] | max response [3] -1.97% | outcome [4]

CCCCC(CC)C(=O)O (stereo not given)
inactive: max response [1] -7.06% | Potency [2] | max response [3] 1.13% | outcome [4]

CCCCC/C=C/C=C/C=O
inactive: max response [1] -1.02% | Potency [2] | max response [3] 5.82% and -4.16% | outcome [4]

C1CCCC1
inactive: max response [1] 0.668% | Potency [2] | max response [3] -1.32% | outcome [4]

O=[N+]([O-])c1ccccc1CCO
inactive: max response [1] -3.96% | Potency [2] | max response [3] 5.68% | outcome [4]

c1ccc2[nH]cnc2c1
inactive: max response [1] 3.37% | Potency [2] | max response [3] 3.1% | outcome [4]

CCCCCCO
inactive: max response [1] 3.47% | Potency [2] | max response [3] 2.06% | outcome [4]

CC(=O)c1ccc([N+](=O)[O-])cc1
inactive: max response [1] 5.77% | Potency [2] | max response [3] -4.15% | outcome [4]

O=C1OC(=O)c2cc([N+](=O)[O-])ccc21
inactive: max response [1] -5.72% | Potency [2] | max response [3] -0.914% | outcome [4]

CCOC(C)(C)C
inactive: max response [1] 9.83% | Potency [2] | max response [3] -4.12% | outcome [4]

Cc1ccccc1C(=O)O
inactive: max response [1] -7.38% | Potency [2] | max response [3] -1.94% | outcome [4]

C=C(C)C(=O)OCCCCCC
inactive: max response [1] 6.76% | Potency [2] | max response [3] -0.698% | outcome [4]

CC(=O)OC(C)C
inactive: max response [1] 1.6% | Potency [2] | max response [3] -1.92% | outcome [4]

CCCOCC(C)O (stereo not given)
inactive: max response [1] 2.22% | Potency [2] | max response [3] -0.746% | outcome [4]

CCCC(Cl)CCCC(Cl)CCC(Cl)CCC(Cl)CCC(Cl)CCCC(Cl)CCC (stereo not given)
inactive: max response [1] 8.25% | Potency [2] | max response [3] 2.04% | outcome [4]

Nc1cc(S(=O)(=O)O)ccc1O
inactive: max response [1] -1.98% | Potency [2] | max response [3] 3.88% | outcome [4]

CCOc1ccccc1N
inactive: max response [1] 0.362% | Potency [2] | max response [3] 2.86% | outcome [4]

CCC1CO1 (stereo not given)
inactive: max response [1] 4.98% | Potency [2] | max response [3] 4.08% | outcome [4]

CC/C=C/C#N
inactive: max response [1] 5.67% | Potency [2] | max response [3] 1.47% | outcome [4]

CCC(C)=O
inactive: max response [1] 4.69% | Potency [2] | max response [3] 4.73% | outcome [4]

OC/C(Br)=C(\Br)CO
inactive: max response [1] 0.0424% | Potency [2] | max response [3] 0.247% | outcome [4]

O=C(O[C@@H](C(=O)O)[C@@H](OC(=O)c1ccccc1)C(=O)O)c1ccccc1
inactive: max response [1] 9.93% | Potency [2] | max response [3] 4.96% | outcome [4]

CCc1ccccc1
inactive: max response [1] -3.72% | Potency [2] | max response [3] -0.471% | outcome [4]

Nc1nc2ccccc2[nH]1
inactive: max response [1] -5.2% | Potency [2] | max response [3] 10.8% | outcome [4]

CC(=O)Nc1ccc(C)cc1
inactive: max response [1] -2.69% | Potency [2] | max response [3] -0.0412% | outcome [4]

O=[N+]([O-])c1ccc(Cl)cc1Cl
inactive: max response [1] 0.0931% | Potency [2] | max response [3] -0.131% | outcome [4]

Cc1cc(C)cc([N+](=O)[O-])c1
inactive: max response [1] 1.12% | Potency [2] | max response [3] 1.37% | outcome [4]

O=CNc1ccccc1
inactive: max response [1] -2.01% | Potency [2] | max response [3] 1.37% | outcome [4]

Cc1cccc(C)c1
inactive: max response [1] 7.2% | Potency [2] | max response [3] -3.48% | outcome [4]

COC(=O)CC#N
inactive: max response [1] 6.11% | Potency [2] | max response [3] -1.86% | outcome [4]

Cc1ccc2ccccc2c1[N+](=O)[O-]
inactive: max response [1] 1.17% | Potency [2] | max response [3] -2.23% | outcome [4]

CC(O)CC(C)O (stereo not given)
inactive: max response [1] 7.82% | Potency [2] | max response [3] 6.25% | outcome [4]

CC(=O)Nc1ccccc1C
inactive: max response [1] -9.82% | Potency [2] | max response [3] -0.909% | outcome [4]

C=CCCCC
inactive: max response [1] 3.02% | Potency [2] | max response [3] 0.496% | outcome [4]

CC1CCCO1 (stereo not given)
inactive: max response [1] -15.7% | Potency [2] | max response [3] -1.92% | outcome [4]

Cc1ccc(C(C)(C)C)cc1
inactive: max response [1] 1.5% | Potency [2] | max response [3] -0.498% | outcome [4]

CCCCCCCCCCCCOCC1CO1 (stereo not given)
inactive: max response [1] -5.24% | Potency [2] | max response [3] 1.3% | outcome [4]

O=[N+]([O-])c1ccc(CCO)cc1
inactive: max response [1] -6.69% | Potency [2] | max response [3] 0.179% | outcome [4]

CCCOCC(C)OCC(C)O (stereo not given)
inactive: max response [1] -8.35% | Potency [2] | max response [3] -1.49% | outcome [4]

OC(CCl)CCl
inactive: max response [1] 5.53% | Potency [2] | max response [3] 0.333% | outcome [4]

CC(C)(c1cc(Br)c(OCC(Br)CBr)c(Br)c1)c1cc(Br)c(OCC(Br)CBr)c(Br)c1 (stereo not given)
inactive: max response [1] -17.5% | Potency [2] | max response [3] 6.37% | outcome [4]

Nc1cc(Cl)c([N+](=O)[O-])cc1O
inactive: max response [1] -3.32% | Potency [2] | max response [3] 3.19% | outcome [4]

FB(F)F
inactive: max response [1] -1.64% | Potency [2] | max response [3] -0.777% | outcome [4]

Nc1ccc(F)cc1F
inactive: max response [1] -2.02% | Potency [2] | max response [3] 3.66% | outcome [4]

CC(C)=C1CCC(C)CC1=O (stereo not given)
inactive: max response [1] 10.3% | Potency [2] | max response [3] -2.32% | outcome [4]

Nc1cccc([N+](=O)[O-])c1
inactive: max response [1] -2.77% | Potency [2] | max response [3] -4.93% | outcome [4]

CCC=O
inactive: max response [1] 1.05% | Potency [2] | max response [3] 1.07% | outcome [4]

COc1ccc(OC)cc1
inactive: max response [1] -1.36% | Potency [2] | max response [3] 2.22% | outcome [4]

Cc1cccc(Br)c1
inactive: max response [1] 1.57% | Potency [2] | max response [3] -3.61% | outcome [4]

CC(C)(O)CCC(C)(C)O
inactive: max response [1] 2.13% | Potency [2] | max response [3] 3.24% | outcome [4]

C=C(C)C(N)=O
inactive: max response [1] -1.33% | Potency [2] | max response [3] 2.1% | outcome [4]

CCN(Cc1ccccc1)c1ccccc1
inactive: max response [1] -4.87% | Potency [2] | max response [3] -3.13% | outcome [4]

O=C1NC(=O)c2cc([N+](=O)[O-])ccc21
inactive: max response [1] -4.71% | Potency [2] | max response [3] 1.8% | outcome [4]

Cc1cscn1
inactive: max response [1] -3.62% | Potency [2] | max response [3] 0.103% | outcome [4]

CC=O
inactive: max response [1] -3.08% | Potency [2] | max response [3] -4.58% | outcome [4]

c1ccc(Oc2ccccc2)cc1
inactive: max response [1] -1.32% and 1.9% | Potency [2] | max response [3] -0.536% and 5.2% | outcome [4]

Fc1ccccc1
inactive: max response [1] 9.93% | Potency [2] | max response [3] 3.18% | outcome [4]

CCCCC(CC)CNCC(CC)CCCC (stereo not given)
inactive: max response [1] -4.58% | Potency [2] | max response [3] -1.1% | outcome [4]

CCC(C)(C)C
inactive: max response [1] -11.7% | Potency [2] | max response [3] -3.38% | outcome [4]

COc1ccccc1[N+](=O)[O-]
inactive: max response [1] -1.85% and -1.91% | Potency [2] | max response [3] 1.11% and 2.57% | outcome [4]

C=Cc1ccccc1C=C
inactive: max response [1] 3.31% | Potency [2] | max response [3] 5.55% | outcome [4]
